{"source": "PubChem BioAssay (Tox21)", "note": "Results filed as inconclusive are left out. Entries that show only a call come without a potency. Active and inactive are the calls of the source. The call rests on the fitted dose curve; in most records, active means well fitted curve in the direction sought with a large enough effect in the repeat runs; inconclusive means weak or mixed curves; inactive means no such curve, though single readings can be large; an effect the other way counts as inactive or inconclusive."}
{"assay": "qHTS RealTime-Glo MT Cell Viability Assay in HepG2 cells - 32 hour (AID 1224877); further: nearly all actives have a fitted effect of over 55% in size", "conditions": "RealTime-Glo luminescence; series mostly up to 76.8 µM", "how_it_was_run": "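Tox21 10K library screened in qHTS format on HepG2 cells carrying RealTime-Glo reagents. Compounds were added after a 5 h preincubation, and the luminescent signal from continuous culture was measured repeatedly during 40 h treatment.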"}
{"smiles": "C=CC(=O)OCCCCCCCCCC", "Potency": "inactive"}
{"smiles": "O=C(O)c1ccc2c(c1)nc(C(=O)NC1CCN(C3CC3)CC1)n2Cc1cc(-c2ccc(Cl)s2)on1", "activity change, negative = cytotoxic": "-3.33% [at 15.8 µM] (inactive)"}
{"smiles": "CC(COc1ccccc1)NC(C)C(O)c1ccc(O)cc1", "note": "(stereo unspecified)", "Potency": "inactive"}
{"smiles": "Clc1nc2ccccc2nc1Cl", "Potency": "inactive"}
{"smiles": "CCCCCCCCCCCC(=O)OCC", "Potency": "inactive"}
{"smiles": "CCCN(C1CCN(C(=O)C2CCNCC2)CC1)[C@@H]1CCc2ccc(OC)cc2C1", "Potency": "inactive"}
{"smiles": "CCCOC(C)=O", "Potency": "inactive"}
{"smiles": "Cc1c(-c2cccnc2)c2ccccc2n1CCCCC(=O)O", "Potency": "inactive"}
{"smiles": "CCC(=O)O[C@@H]1C[C@H]2CC[C@]1(C)C2(C)C", "Potency": "inactive"}
{"smiles": "O=[N+]([O-])c1cccc(I)c1", "Potency": "inactive"}
{"smiles": "O=C(O)c1c2ccccc2cc2ccccc12", "Potency": "inactive"}
{"smiles": "O=C(O)c1cccnc1Nc1cccc(C(F)(F)F)c1", "Potency": "inactive"}
{"smiles": "Cc1ccc2ccccc2c1[N+](=O)[O-]", "Potency": "inactive"}
{"smiles": "O=c1c2ccccc2oc2ccccc12", "Potency": "inactive"}
{"smiles": "CC(=O)c1ccc(Cl)c(Cl)c1Cl", "Potency": "inactive"}
{"smiles": "CCc1cnc(C(=O)O)c(C(=O)O)c1", "Potency": "inactive"}
{"smiles": "C=CC(O)CCCCC", "note": "(stereo unspecified)", "Potency": "inactive"}
{"smiles": "COc1cccc([C@H](O)C2CCN(CCc3ccc(F)cc3)CC2)c1OC", "Potency": "inactive"}
{"smiles": "Cc1nc2sccn2c(=O)c1CCN1CCC(=C(c2ccc(F)cc2)c2ccc(F)cc2)CC1", "Potency": "inactive"}
{"smiles": "C=C(C)C(=O)OCCCCCCCCCCOC(=O)C(=C)C", "Potency": "inactive"}
{"smiles": "C=CC(=O)NC(C)(C)C", "Potency": "inactive"}
{"smiles": "COc1ccc(C(=O)Nc2ccccc2)cc1[N+](=O)[O-]", "Potency": "inactive"}
{"smiles": "Sc1nc(S)nc(S)n1", "Potency": "inactive"}
{"smiles": "CCCc1ccc(OC)cc1", "Potency": "inactive"}
{"smiles": "CC(C)CC(C)(C)C", "Potency": "inactive"}
{"smiles": "C(/C=C/C=C/Nc1ccccc1)=Nc1ccccc1", "Potency": "inactive"}
{"smiles": "OCC(O)c1ccccc1", "note": "(stereo unspecified)", "Potency": "inactive"}
{"smiles": "CO[C@@H]1[C@@H](O[C@@H]2O[C@H](C)[C@@H](O[C@H]3C[C@@](C)(O)[C@@H](O)[C@H](C)O3)[C@H](N(C)C)[C@H]2O)[C@@H](CC=O)C[C@@H](C)[C@@H](O[C@@H]2CC[C@H](N(C)C)[C@@H](C)O2)/C=C/C=C/C[C@@H](C)OC(=O)C[C@H]1OC(C)=O", "Potency": "inactive"}
{"smiles": "O=C1c2ccccc2C(=O)C1c1ccc2ccccc2n1", "Potency": "inactive"}
{"smiles": "CC(=O)Nc1ccccc1O", "Potency": "inactive"}
{"smiles": "O=C(OCCN1CCOCC1)c1cccnc1Nc1cccc(C(F)(F)F)c1", "Potency": "inactive"}
{"smiles": "Oc1ccc(Oc2ccccc2)cc1", "Potency": "inactive"}
{"smiles": "C=C[Si](OCC)(OCC)OCC", "Potency": "inactive"}
{"smiles": "O=[N+]([O-])c1ccccc1CCO", "Potency": "inactive"}
{"smiles": "O=C(Cl)c1cc(Cl)cc(Cl)c1", "Potency": "inactive"}
{"smiles": "CCC1=C(C)CN(C(=O)NCCc2ccc(S(=O)(=O)NC(=O)NC3CCC(C)CC3)cc2)C1=O", "note": "(stereo unspecified)", "Potency": "inactive"}
{"smiles": "CCCCCC1CCC(=O)O1", "note": "(stereo unspecified)", "Potency": "inactive"}
{"smiles": "CCOc1cc(OCC)c(C(C)=O)cc1OCC", "Potency": "inactive"}
{"assay": "A CellTox Green Cytotoxicity Assay to monitor cytotoxicity in HepG2 cells - 24 hour (AID 1224878); further: nearly all actives have a fitted effect of over 45% in size; further: potency means the concentration at half of the fitted maximal effect", "conditions": "CellTox Green fluorescence; series mostly up to 76.8 µM", "how_it_was_run": "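Fluorescent DNA-binding dye, 600 HepG2 cells/well, 5 h preincubation then compound in DMSO; same plates read at 0–40 h, 37 C.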"}
{"smiles": "C=CC(=O)OCCCCCCCCCC", "Potency": "inactive"}
{"smiles": "O=C(O)c1ccc2c(c1)nc(C(=O)NC1CCN(C3CC3)CC1)n2Cc1cc(-c2ccc(Cl)s2)on1", "cytotoxicity": "-2.25% [at 15.8 µM] (inactive)"}
{"smiles": "CC(COc1ccccc1)NC(C)C(O)c1ccc(O)cc1", "note": "(stereo unspecified)", "Potency": "inactive"}
{"smiles": "Clc1nc2ccccc2nc1Cl", "Potency": "inactive"}
{"smiles": "CCCCCCCCCCCC(=O)OCC", "Potency": "inactive"}
{"smiles": "CCCOC(C)=O", "Potency": "inactive"}
{"smiles": "Cc1c(-c2cccnc2)c2ccccc2n1CCCCC(=O)O", "Potency": "inactive"}
{"smiles": "CCC(=O)O[C@@H]1C[C@H]2CC[C@]1(C)C2(C)C", "Potency": "inactive"}
{"smiles": "O=[N+]([O-])c1cccc(I)c1", "Potency": "inactive"}
{"smiles": "O=C(O)c1c2ccccc2cc2ccccc12", "Potency": "inactive"}
{"smiles": "O=C(O)c1cccnc1Nc1cccc(C(F)(F)F)c1", "Potency": "inactive"}
{"smiles": "Cc1ccc2ccccc2c1[N+](=O)[O-]", "Potency": "inactive"}
{"smiles": "O=c1c2ccccc2oc2ccccc12", "Potency": "inactive"}
{"smiles": "CC(=O)c1ccc(Cl)c(Cl)c1Cl", "Potency": "inactive"}
{"smiles": "CCc1cnc(C(=O)O)c(C(=O)O)c1", "Potency": "inactive"}
{"smiles": "C=CC(O)CCCCC", "note": "(stereo unspecified)", "Potency": "inactive"}
{"smiles": "COc1cccc([C@H](O)C2CCN(CCc3ccc(F)cc3)CC2)c1OC", "Potency": "inactive"}
{"smiles": "Cc1nc2sccn2c(=O)c1CCN1CCC(=C(c2ccc(F)cc2)c2ccc(F)cc2)CC1", "Potency": "inactive"}
{"smiles": "C=C(C)C(=O)OCCCCCCCCCCOC(=O)C(=C)C", "Potency": "inactive"}
{"smiles": "C=CC(=O)NC(C)(C)C", "Potency": "inactive"}
{"smiles": "COc1ccc(C(=O)Nc2ccccc2)cc1[N+](=O)[O-]", "Potency": "inactive"}
{"smiles": "Sc1nc(S)nc(S)n1", "Potency": "inactive"}
{"smiles": "CCCc1ccc(OC)cc1", "Potency": "inactive"}
{"smiles": "CC(C)CC(C)(C)C", "Potency": "inactive"}
{"smiles": "CC1=C(C)C(=O)C(CCCCC#CCCCC#CCO)=C(C)C1=O", "Potency": "inactive"}
{"smiles": "C(/C=C/C=C/Nc1ccccc1)=Nc1ccccc1", "Potency": "inactive"}
{"smiles": "OCC(O)c1ccccc1", "note": "(stereo unspecified)", "Potency": "inactive"}
{"smiles": "CO[C@@H]1[C@@H](O[C@@H]2O[C@H](C)[C@@H](O[C@H]3C[C@@](C)(O)[C@@H](O)[C@H](C)O3)[C@H](N(C)C)[C@H]2O)[C@@H](CC=O)C[C@@H](C)[C@@H](O[C@@H]2CC[C@H](N(C)C)[C@@H](C)O2)/C=C/C=C/C[C@@H](C)OC(=O)C[C@H]1OC(C)=O", "Potency": "inactive"}
{"smiles": "O=C1c2ccccc2C(=O)C1c1ccc2ccccc2n1", "Potency": "inactive"}
{"smiles": "CC(=O)Nc1ccccc1O", "Potency": "inactive"}
{"smiles": "O=C(OCCN1CCOCC1)c1cccnc1Nc1cccc(C(F)(F)F)c1", "Potency": "inactive"}
{"smiles": "Oc1ccc(Oc2ccccc2)cc1", "Potency": "36.9 µM (active)"}
{"smiles": "C=C[Si](OCC)(OCC)OCC", "Potency": "inactive"}
{"smiles": "O=[N+]([O-])c1ccccc1CCO", "Potency": "inactive"}
{"smiles": "O=C(Cl)c1cc(Cl)cc(Cl)c1", "Potency": "inactive"}
{"smiles": "CCC1=C(C)CN(C(=O)NCCc2ccc(S(=O)(=O)NC(=O)NC3CCC(C)CC3)cc2)C1=O", "note": "(stereo unspecified)", "Potency": "inactive"}
{"smiles": "CCCCCC1CCC(=O)O1", "note": "(stereo unspecified)", "Potency": "inactive"}
{"smiles": "CCOc1cc(OCC)c(C(C)=O)cc1OCC", "Potency": "inactive"}
